# Assay outcomes from PubChem BioAssay.
# In the library only some 2.3% were active in any assay of this set; here they are far more common.
# C diff HTS: inhibitors of Clostridium difficile growth; Clostridium difficile clinical isolate growth, OD600, 24 h; hits give low values; AID 1259249; growth activity, negative = inhibition, % at 16 µg/mL (by protocol); hit rate 0.25% among 86,000;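 active = mean growth activity at or below -80% and every replicate also at or below -80%; inconclusive = mean at or below -80% but some replicate above -80%; inactive = mean growth activity above -80%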;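 also: 0% = DMSO wells and -100% = levofloxacin 16 µg/mL wells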
# Pf Dd2 growth: inhibitors of Plasmodium falciparum Dd2 growth | P. falciparum Dd2 growth, SYBR Green, 72 h; hits give low values | hit rate 2.3% among 94,000 | activity change, % at 10 µM; in the data active = activity change below about -80%; inconclusive = no clear call, values can overlap the other calls
# * marks the source's active call; other numbers are inactive results; ? = inconclusive; · = not tested or not shown.
SMILES,C diff HTS,Pf Dd2 growth
CCCNC(=O)[C@@H]1[C@@H](CO)[C@@H]2Cn3c(ccc(-c4ccc(F)cc4)c3=O)[C@@H]2N1CCC,1,·
COc1ccc(S(=O)(=O)N[C@H]2CC[C@H](CC(=O)NCCc3ccccc3)O[C@H]2CO)cc1,0,20
CCCNC(=O)N1CC2(CN(C(=O)CN(C)C)C2)c2c(n(C)c3cc(OC)ccc23)[C@H]1CO,3,33
C[C@@H]1CN([C@H](C)CO)C(=O)c2cc(C#Cc3cccc(F)c3)cnc2O[C@H]1CN(C)C(=O)c1ccccc1F,-6,-85*
C[C@@H]1CCCCO[C@H](CN(C)C(=O)Nc2ccc(F)cc2)[C@H](C)CN([C@@H](C)CO)C(=O)c2cc(NS(=O)(=O)c3ccccc3)ccc2O1,0,-91*
CO[C@H]1CN(C)C(=O)c2ccc(NC(=O)c3ccc(-c4ccccc4)cc3)cc2OC[C@H](C)NC[C@@H]1C,-9,-44
C[C@@H]1CCCCO[C@H](CN(C)C(=O)Nc2ccc(C(F)(F)F)cc2)[C@H](C)CN([C@H](C)CO)C(=O)c2cc(NC(=O)c3ccccc3)ccc2O1,13,-53
CCC(=O)N1[C@@H]2c3ccc(/C=C/c4ccccc4)c(=O)n3C[C@H]1[C@H](CO)[C@H]2C(=O)N1CCOCC1,2,2
CCCC#Cc1cnc2c(c1)C(=O)N([C@@H](C)CO)C[C@H](C)[C@@H](CN(C)C(=O)C1CCOCC1)O2,3,12
COc1cccc(C#Cc2cnc3c(c2)C(=O)N([C@H](C)CO)C[C@@H](C)[C@@H](CN(C)C(=O)C2CCCCC2)O3)c1,-6,-62
O=C(Nc1ccc(Cl)c(Cl)c1)N[C@H]1CC[C@H](CCn2cc(C3CCCC3)nn2)O[C@H]1CO,-1,1
COCC#Cc1ccc(CC[C@H]2O[C@H]3CC[C@@H](CO)O[C@H]3C[C@@H]2n2cc(C(C)(C)O)nn2)cc1,4,-40
COc1ccccc1-c1cn(CC[C@@H]2CC[C@H](NC(=O)CCN3CCCCC3)[C@@H](CO)O2)nn1,3,-31
C[C@@H]1CN([C@H](C)CO)C(=O)c2cccc(N(C)C)c2O[C@H]1CN(C)Cc1ccc(C(=O)Nc2ccccc2N)cc1,-2,-67
C[C@@H]1CCCCO[C@H](CN(C)C(=O)Nc2ccc(C(F)(F)F)cc2)[C@H](C)CN([C@@H](C)CO)C(=O)c2cc(NC(=O)Nc3ccccc3)ccc2O1,0,-82*
COc1ccc2c3c([nH]c2c1)[C@H](CO)N(C(=O)Cc1ccccc1)CC31CN(C(=O)Cc2ccccc2)C1,1,-83*
C[C@@H]1CN([C@H](C)CO)C(=O)c2cc(NC(=O)C3CCCCC3)ccc2O[C@@H](C)CCCCO[C@@H]1CN(C)S(=O)(=O)c1ccc(Cl)cc1,5,-86*
COc1ccc2c3c(n(C)c2c1)[C@H](CO)N(C(=O)NC(C)C)CC31CN(Cc2nccs2)C1,-14,-3
COc1ccccc1NC(=O)N1CCCCN2[C@H](C1)[C@H](c1ccc(-c3cccc(C)c3)cc1)[C@@H]2CO,29,-6
c1ccc(CN2C[C@@H]3N[C@H](C2)C3c2ccc(-c3ccccc3)cc2)cc1 (stereo partly drawn),-6,21
C[C@H](CO)N1C[C@H](C)[C@H](CN(C)C(=O)NC2CCCC2)Oc2ncc(-c3cccc(C(F)(F)F)c3)cc2C1=O,7,-9
C[C@H](CO)N1C[C@H](C)[C@H](CN(C)Cc2ccc(Cl)c(Cl)c2)Oc2c(NS(=O)(=O)c3ccc(F)cc3)cccc2C1=O,8,-15
C[C@@H]1CN([C@@H](C)CO)C(=O)c2cccc(NC(=O)c3ccc(-c4nccs4)cc3)c2O[C@@H]1CN(C)C(=O)Nc1cccc2ccccc12,5,-86*
C[C@H]1CCCCO[C@@H](CN(C)Cc2ccc(C(=O)O)cc2)[C@@H](C)CN([C@@H](C)CO)C(=O)c2cc(NC(=O)Nc3ccc(F)cc3)ccc2O1,-1,-74
COc1ccc(C#Cc2cccc(-c3nc(C(=O)N[C@@H]4CCN(Cc5ccccc5)C4)cc4c3[C@@H](CCO)N(S(=O)C(C)(C)C)C4)c2)cc1OC (stereo partly drawn),-2,-88*
SMILES,C diff HTS,Pf Dd2 growth
CCCNC(=O)N1CC2(CCN(C(=O)C3CCC3)CC2)c2c([nH]c3cc(OC)ccc23)[C@@H]1CO,-5,-13
O=C(CC1CC1)N1CC2(C1)[C@H](c1ccccc1)[C@@H](CO)N2C(=O)c1cccnc1,-6,-57
CO[C@@H]1CN(C)C(=O)c2ccc(NC(=O)Nc3ccccc3F)cc2OC[C@@H](C)N(CCC(F)(F)F)C[C@H]1C,6,-85*
COc1ccc2c3c([nH]c2c1)[C@H](CO)N(C(=O)C1CCCC1)CC31CN(Cc2nccs2)C1,-1,-22
CC(C)C[C@@H]1COCc2cn(nn2)CC[C@H](Cc2ccccc2)C(=O)N1,0,·
Cc1ccc(S(=O)(=O)N(C)C[C@@H]2Oc3ccc(NC(=O)CCCCCC(=O)Nc4ccccc4N)cc3CC(=O)N([C@@H](C)CO)C[C@@H]2C)cc1,-5,-88*
C[C@@H]1CCCCO[C@@H](CN(C)Cc2ccc(Cl)c(Cl)c2)[C@H](C)CN([C@H](C)CO)C(=O)c2cc(NC(=O)c3ccccc3)ccc2O1,10,-81*
C[C@H]1CCCCO[C@@H](CN(C)C(=O)C2CCCCC2)[C@@H](C)CN([C@@H](C)CO)C(=O)c2cc(NC(=O)Nc3ccc(F)cc3)ccc2O1,-4,-85*
C[C@@H]1CN([C@@H](C)CO)C(=O)c2cc(NS(C)(=O)=O)ccc2O[C@@H](C)CCCCO[C@@H]1CN(C)Cc1ccccc1,-4,-95*
COc1cccc(NC(=O)N(C)C[C@@H]2OCc3cnnn3CCCC(=O)N([C@H](C)CO)C[C@H]2C)c1,4,3
C[C@@H]1CN([C@@H](C)CO)C(=O)c2cc(NC(=O)Nc3ccc(F)cc3)ccc2O[C@@H](C)CCCCO[C@H]1CN(C)Cc1ccncc1,5,-15
COc1cccc(-c2ccc3c(c2)[C@H]2[C@H](CCN2S(=O)(=O)c2ccc(F)cc2)[C@@H](CO)N3C)c1,3,-4
COc1ccc2c3c([nH]c2c1)[C@H](CO)N(CC1CC1)CC31CCN(S(=O)(=O)c2cccc(F)c2)CC1,8,-90*
CCCC(=O)N1CCC2(CC1)CN(S(=O)(=O)c1ccc(C)cc1)[C@@H](CO)c1[nH]c3cc(OC)ccc3c12,4,-92*
CCCNC(=O)N1CC2(CCN(C)CC2)c2c(n(C)c3cc(OC)ccc23)[C@@H]1CO,·,33
COc1ccc(NC(=O)Nc2ccc3c(c2)C(=O)N([C@@H](C)CO)C[C@H](C)[C@@H](CN(C)Cc2ccc(Cl)c(Cl)c2)OCCCC[C@@H](C)O3)cc1,0,-87*
C[C@@H]1CN([C@H](C)CO)C(=O)c2cccc(NC(=O)c3ccc(-c4nccs4)cc3)c2O[C@H]1CN(C)Cc1ccc(-c2ccccc2)cc1,-8,-82*
